# Nrf2 ARE act = qHTS of Nrf2 Activators. AREc32 ARE-luciferase reporter (MCF7-derived line), luminescence, 24 h. Potency, µM (series often up to 46.1 µM), for inactives: top-dose activation, most hits filed as activators. hit rate 0.31% among 410,000. AID 624171, 2012; note: potency is the fitted concentration of half-maximal effect; % of control where 0% means no effect; nearly all actives have a fitted effect of over 65% in size
#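 Nrf2 activation is followed as ARE-luciferase induction in the AREc32 line after one day of compound treatment; luminescence is read with Steady-Glo.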
# IL2 activator = qHTS of IL-2 Activators; hit rate 0.065% among 360,000; activation, % (series mostly up to about 46 µM); AID 652025, 2013; IL-2 activation reporter assay, cell-based qHTS; stimulated with anti-CD3/CD4/CD28 beads; in transgenic mouse T cells; in the data active = activation above about 50%; inconclusive = mostly about 30% to 49%; note: 0% is about no effect
#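 First, unstimulated transgenic mouse T cells were exposed to compound for 60 min. Next, anti-CD3/anti-CD4-coated beads with anti-CD28 were added. Finally, after 18 h at 37 degrees C, EGFP and DsRed were imaged.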
# Nrf2 block = Nrf2 qHTS screen for inhibitors. hit rate 2.1% among 360,000. A549 ARE-Fluc reporter, luciferase luminescence, 18-24 h. Potency, µM (top dose mostly 46 µM), without a hit: at the highest dose activity change, negative = inhibition, usual class: inhibitors; note: potency is the fitted concentration of half-maximal effect; % is set by controls: 0 for no effect and ±100 for the full control effect; nearly all actives have a fitted effect of over 60% in size
#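 A549 ARE_Fluc cells, 5000/well, 5% FBS OPTI-MEM; compounds in dose-response, 18-24 h at 37 °C/5% CO2; CellTiter-Fluor viability read (Ex 405/Em 525), then BugLite luciferase luminescence = Nrf2 activity.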
# A549 viability = Nrf2 qHTS screen for inhibitors: counterscreen for cytotoxicity; A549 ARE-Fluc cells, CellTiter-Fluor viability, 18-24 h; Potency, µM (highest dose often 46 µM), inactives show top-dose activity change, negative = cytotoxicity, most hits filed as inhibitors; hit rate 0.16% among 390,000; AID 504648, 2011; note: potency is the fitted concentration of half-maximal effect; % is set by controls: 0 for no effect and ±100 for the full control effect
#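 A549 ARE_Fluc cells in 5% FBS OPTI-MEM were exposed to compounds in concentration-response for 18-24 h at 37 deg C. Viability was read by CellTiter-Fluor fluorescence (Ex 405/Em 525) after 30 min, before the luciferase read.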
# Numbers without * were called inactive; ? = inconclusive; . = no result given; [ ] = remark or other dose. Shown are actives, neighbours in structure and some others; about 2.3% of the full set was active somewhere. Unless noted, calls come from the whole dose curve; as a rule, active = well fitted curve in the direction sought with a large enough effect; inconclusive = small, poorly fitted or top-dose-only effect, or another doubt; inactive = no such curve, though single readings can be large; an effect the other way counts as inactive or inconclusive.
SMILES,Nrf2 ARE act,IL2 activator,Nrf2 block,A549 viability
Cc1occc1C(=O)Nc1nnc(-c2cccs2)s1,11µM*,2,?,-3%
O=C(COC(=O)c1cc(S(=O)(=O)N2CCOCC2)c(Cl)cc1Cl)NCc1ccco1,7%,0,2%,-2%
Cc1c(C(=O)O)oc2ccc(S(=O)(=O)N3CCC(C)CC3)cc12,0%,0,.,-1%
Cc1ccc(CNC(=O)C(C)n2ccc3cc(S(=O)(=O)N4CCCC4)ccc32)cc1 (stereo not given),4%,.,?,-4%
CCN1C(C(=O)c2ccccc2)=C(OC(=O)COc2ccc(OC)cc2)c2ccccc2S1(=O)=O,-1%,.,?,?
Cc1ccc(S(=O)(=O)N2CCCC2CNC(=O)C(=O)Nc2ccc(F)cc2)cc1 (stereo not given),2%,-2,13µM*,-8%
Cc1ccc(-n2ncc3c2CCCC3NC(=O)c2ccoc2)cc1C (stereo not given),0%,-4,?,-11%
FC(F)(F)c1nc2ccccc2n2c(-c3ccc(Cl)cc3)nnc12,-2%,-2,.,5.8µM*
Cc1cccc(N2CCN(C(=O)CSCc3c(C)noc3C)CC2)c1C,2%,-1,1.8µM*,-8%
O=C(c1ccc(S(=O)(=O)NCC2CCCO2)cc1)N1CCN(c2cccc(Cl)c2)CC1 (stereo not given),0%,-3,13µM*,2%
O=C(NC(=S)Nc1cccc(NC(=S)NC(=O)c2ccco2)n1)c1ccco1,6.3µM*,1,24%,7%
NC(=O)c1sc(-c2ccsc2)cc1NS(=O)(=O)c1ccc(C(F)(F)F)cc1,4%,-3,15µM*,-16%
O=c1/c(=C\c2ccc(O)cc2)sc2nc(-c3ccccc3)c(-c3ccccc3)n12,4%,99*,-8%,1%
COC(=O)C1=C(C(=O)OC)[C@@H]2N(Cc3ccccc3)c3ccccc3[C@@]23C[C@@H](C(=O)OC)N(C(=O)c2ccc(Br)cc2)C3=N1,-1%,-3,16µM*,-24%
COc1ccc(OC)c(NC(=O)C(C)OC(=O)c2cc3ccccc3[nH]2)c1 (stereo not given),6%,-2,18µM*,2%
COc1ccc2cc(C3CC(c4cccs4)=NN3C(C)=O)c(Cl)nc2c1 (stereo not given),0%,0,1%,0%
COC(=O)[C@@]12OC[C@]34[C@H]([C@@H](O)[C@@H]1O)[C@@]1(C)C(=O)C(O[C@@H]5OC(CO)[C@@H](O)[C@@H](O)[C@@H]5O)=C[C@@H](C)[C@@H]1C[C@H]3OC(=O)[C@H](OC(=O)/C=C(\C)C(C)(C)OC(C)=O)[C@@H]24 (stereo not given in full),-4%,-2,2.9µM*,?
CC(C)CC(=O)NC(c1cccs1)c1ccc2cccnc2c1O (stereo not given),4%,0,21µM*,?
CCN1C=CC(=C2C(=O)c3ccccc3C2=O)C=C1,-3%,0,1.6µM*,-2%
CNS(=O)(=O)/C=C/c1ccccc1,-1%,-2,7%,0%
O=C1c2ccccc2C(=O)c2c(Nc3ccc(CCO)cc3)ccc(O)c21,4µM*,-3,?,?
Cc1cc2c(s1)c1cnn(Cc3cccc(Cl)c3)c(=O)c1n2C,.,.,?,-4%
O=C(CCc1nc2ccccc2c(=O)[nH]1)N1CCN(c2ccc(F)cc2)CC1,1%,-1,16µM*,0%
COc1ccc(CCn2c(C)cc(C(=O)CSc3nc(N)cc(=O)[nH]3)c2C)cc1,1%,-3,18µM*,-5%[1.84 µM]
COc1ccc(CNc2ncnc3nc[nH]c23)cc1OC,.,.,0%,?
SMILES,Nrf2 ARE act,IL2 activator,Nrf2 block,A549 viability
CCc1nn(C(C)C(=O)N2CCN(c3ccccc3)CC2)c(=O)c2cc3occc3n12 (stereo not given),0%,-3,-16%,0%
Cc1ccc(C(=O)NCC2CCCN2S(=O)(=O)c2ccc(C)cc2)cc1 (stereo not given),4%,-3,8%,-4%
CC(=O)Oc1c(Cl)c(N2CCOCC2)c(OC(C)=O)c2ccccc12,16µM*,-2,?,-3%
COc1ccc(NC(=O)C(OC(=O)CNC(=O)c2ccccc2)c2ccccc2)cc1F (stereo not given),.,.,13%,3%
Nc1c(-c2ccccc2)c(CSc2nc3ccccc3[nH]2)nn1-c1cccc(Cl)c1,6%,-4,23µM*,-18%
O=C(c1cnc(N2CCN(c3ncccn3)CC2)c2ccccc12)N1CCN(c2ccccn2)CC1,0%,1,?,-2%
C/C(=N\NC(=O)c1ccccc1Cl)c1ccccn1,2%,1,?,?
Cc1cccc(-c2cc3nc4c(c(N5CCCC(O)C5)n3n2)CCC4)c1 (stereo not given),6%,-3,?,-6%
COc1ccc(NC(=O)c2ccc(-c3ccccc3)cc2)cc1NS(=O)(=O)c1ccc(F)cc1,0%,-2,15µM*,-5%
